The source of these data is PubChem BioAssay (NCI).

A short description of test [1]: NCI Yeast Anticancer Drug Screen. Data for the rad50 strain (AID 155).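 Note: 0% = growth of vehicle-only cultures of the same strain.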 Particulars: S. cerevisiae rad50 strain growth inhibition; at 50.0 µM; stronger effect = higher value. The procedure, abridged:
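Yeast carrying a defined DNA repair defect were exposed to test compounds, and growth was compared with vehicle-treated controls to give percent inhibition.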

Test [2] can be described thus: NCI Yeast Anticancer Drug Screen. Data for the mec2-1 strain (AID 157). To be noted: S. cerevisiae mec2-1 strain, at 50.0 µM, stronger effect = higher value. The method in brief: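 Vehicle-treated cultures served as reference for growth inhibition of compound-exposed mec2-1 yeast.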
Test [3] in a line: NCI Yeast Anticancer Drug Screen. Data for the sgs1 mgt1 strain (AID 161).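 Note: 0% = growth of cultures given vehicle only.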 Particulars: S. cerevisiae sgs1 mgt1 strain, at 50.0 µM, stronger effect = higher value. The method in brief: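 Read-out: growth inhibition vs vehicle controls. Cells: mutant yeast strain deficient in DNA damage repair.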
Test [4] can be described thus: NCI Yeast Anticancer Drug Screen. Data for the cln2 rad14 strain (AID 165).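 Note: 0% = growth equal to vehicle treated cultures.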 Particulars: S. cerevisiae cln2 rad14 strain, at 50.0 µM, stronger effect = higher value. The procedure, abridged:
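Each compound was tested on cln2 rad14 yeast. Inhibition of growth was calculated against vehicle-exposed controls.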

Test [5] is described as follows: NCI Yeast Anticancer Drug Screen. Data for the bub3 strain (AID 167). Particulars: S. cerevisiae bub3 mutant strain, at 50.0 µM, stronger effect = higher value. The method in brief:
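Compounds were applied to a genetically altered yeast strain carrying a cell-cycle control defect. Growth inhibition was scored against vehicle-treated controls.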

Test [6] is described as follows: NCI Yeast Anticancer Drug Screen. Data for the mlh1 rad18 strain (AID 175). Particulars: S. cerevisiae mlh1 rad18 strain growth inhibition; at 50.0 µM; stronger effect = higher value. The method in brief: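 Vehicle-treated cultures served as the reference for growth inhibition in a yeast strain carrying DNA damage repair alterations exposed to each compound.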

“And” between values parts separate entries of the source, which are not always exact repeats. Identical values can stand only once. This is part of a sample that, as a whole, favours compounds with a hit. Of some 79,000 tested, about 15% had one in any assay. Values without a mark were called inactive. The source made the active and inactive calls. Cut-off read from the data, not from the text of the source: active = growth inhibition above about 70%; inactive = the rest.

In the case of `O=C([O-])C[OH+]c1ccc(Cl)cc1Cl.O=C([O-])C[OH+]c1ccc(Cl)cc1Cl.[Ni+2]`, the growth inhibition in test [1] was 10.3%; in test [2], 21.6%; in test [3] it was 18.9%; in test [4], 3.1%; in test [5], 3.85%; in test [6], 41.5%.

With `NC(N)=Nc1c(N)ncnc1N`, the growth inhibition was -4.9% in test [1]; 6.2% in test [2]; 4.4% in test [3]; -2.65% in test [4]; -0.8% in test [5]; -4.45% in test [6].

As to `O=c1[nH]cc(N=Cc2ccccc2Cl)c(=O)[nH]1.[Cl][Pt][Cl]`, the growth inhibition in test [1] is 20.4%; in test [2], -5.75%; in test [3], -18.1%; in test [4], 1.95%; in test [5], 1.55%; in test [6] it was -9.05%.

`O=[As](O)(O)c1ccc2nc3cc([As](=O)(O)O)ccc3nc2c1`: the growth inhibition in test [1] is -11.1%; in test [2] it was -3%; in test [3] it was -20.4%; in test [4], 3.8%; in test [5] it was 2.35%; in test [6], -30.9%.

`COc1cc(C(CC(C)=O)c2cc3c(cc2OC(C)=O)OCO3)cc(OC)c1OC` (stereo not drawn): the growth inhibition in test [1] is 18.8%; in test [2], 4.4%; in test [3], -0.9%; in test [4], -9.1%; in test [5], 10.8%; in test [6] it was 21.9%.

Take `CC(C)(C)C[C](C)(c1ccccc1)[Sn]([CH3])([CH3])[CH3]` (stereo not drawn): the growth inhibition is -14.2% in test [1]; 4.9% in test [2]; 8.4% in test [3]; 6.9% in test [4]; 1.2% in test [5]; 7% in test [6].

With `Cc1ccc(C(=O)C2C(c3ccccc3)N2Cc2ccccc2)cc1` (stereo not drawn), the growth inhibition in test [1] is 13.8%; in test [2], 7.85%; in test [3] it was 35.4%; in test [4], -10.3%; in test [5], 30.6%; in test [6], 14.7%.

On to `CC(COC(=O)NCc1ccc(Cl)cc1Cl)OC(N)=O` (stereo not drawn), for which the growth inhibition in test [1] was 2.6%; in test [2], 0.35%; in test [3], 4.25%; in test [4], -12.8%; in test [5], -5%; in test [6], -8.65%.

`c1ccc(-c2ccc[n+](CCC[n+]3cccc(-c4ccccn4)c3)c2)nc1`: the growth inhibition in test [1] is 2.9%; in test [2], 2.45%; in test [3], -15.2%; in test [4], -8.45%; in test [5], -5.75%; in test [6], 6.25%.

For the molecule `CN(C)CCc1ccc(O)cc1`, the growth inhibition in test [1] is 3.9% and -2.85%; in test [2] it was 4.2% and 2.8%; in test [3] it was 10.1% and -3.15%; in test [4], 5.55% and -16.4%; in test [5], 2.85% and -2.9%; in test [6], -0.85% and 4.85%.

As to `O=[N+]([O-])c1ccc(O)c(CBr)c1`, the growth inhibition in test [1] is 35.5%; in test [2], -5.15%; in test [3], 7.55%; in test [4] it was 18.6%; in test [5], 13.9%; in test [6], 4.95%.

`Cc1nc2cccc(F)c2c(=O)n1-c1nnc(C2CC2)s1`: the growth inhibition was -28.6% in test [1]; -23.5% in test [2]; -20.2% in test [3]; 13.5% in test [4]; -41.2% in test [5]; -9.05% in test [6].

For `O=c1cccc2n1CC1CNC[C@H]2C1`, the growth inhibition in test [1] was 16.6%; in test [2], 9.5%; in test [3], 5.8%; in test [4], 7.75%; in test [5], 12.6%; in test [6], -4.85%.

For the molecule `CCOP(=O)(OCC)Oc1cc(C)c(SC)c(C)c1`, the growth inhibition in test [1] is -6.45%; in test [2], -24.4%; in test [3], -0.6%; in test [4], 9.25%; in test [5], 19%; in test [6], -16.8%.

On to `[O-]c1n[n+](C2CCCCC2)no1`, for which the growth inhibition in test [1] was -11.4%; in test [2], -7.6%; in test [3], -45.7%; in test [4], -31.1%; in test [5] it was 2.4%; in test [6], -13.4%.

In the case of `O=NN1CCNCC1`, the growth inhibition in test [1] is -20.1% and -11.3%; in test [2] it was -16.1% and -24.3%; in test [3] it was -16.7% and -13.2%; in test [4], -24.5% and -9.25%; in test [5], -5.9% and -6.1%; in test [6], 8.2% and -2.55%.

As to `N.N.N.N.[Co+3].[O-][Cl+3]([O-])([O-])[O-].[OH3+].[OH3+]`, the growth inhibition is -25.4% in test [1]; -1.15% in test [2]; -22.3% in test [3]; 13.9% in test [4]; -6% in test [5]; -13.6% in test [6].

For `NC(=O)Cc1ccc([As]=O)cc1` (stereo not drawn), the growth inhibition is 19.6% in test [1]; 10.1% in test [2]; 9.05% in test [3]; 21% in test [4]; 6.85% in test [5]; 14.9% in test [6].

Turning to `c1ccc(CC[n+]2cccc3ccccc32)cc1`, the growth inhibition was -3.8% in test [1]; 11.2% in test [2]; 3.95% in test [3]; -26.3% in test [4]; -8.1% in test [5]; -6.85% in test [6].

As to `CCN(CC)CCN1C(=O)NC(=O)C(CC)(c2ccccc2)C1=O` (stereo not drawn), the growth inhibition in test [1] was 4.1%; in test [2], 9.4%; in test [3] it was -6%; in test [4], 2.9%; in test [5] it was 8.05%; in test [6], 4.9%.

Consider `O=[N+]([O-])CCCCl`, for which the growth inhibition in test [1] is 2.05%; in test [2], -3.05%; in test [3], -3.05%; in test [4], -7.95%; in test [5], 1.85%; in test [6], 2.35%.

`Cc1nnc2n1-c1ccccc1C(=S)N1CSCC21` (stereo not drawn): the growth inhibition in test [1] is -22%; in test [2] it was -0.25%; in test [3] it was -24.7%; in test [4], 8.15%; in test [5], -6.7%; in test [6], -0.45%.

`ClCCN(CCCl)c1ccc(/C=N/Nc2ccnc3ccccc23)cc1`: the growth inhibition in test [1] was 96.2% (active); in test [2] it was 96.3% (active); in test [3], 96.8% (active); in test [4] it was 96.5% (active); in test [5], 87.2% (active); in test [6] it was 88.8% (active).

Consider `COc1cc2ccnc(C3(OC(=O)c4ccccc4)CCN(CCc4ccccc4)CC3)c2cc1OC`, for which the growth inhibition in test [1] is -1.3%; in test [2], -7.15%; in test [3], -21.9%; in test [4] it was -17.1%; in test [5], 2.95%; in test [6], -0.95%.

With `O=C1CC2OCC=C3CN4CCC56c7ccccc7N1C5C2C3CC46O` (stereo not drawn), the growth inhibition in test [1] is 25.3%; in test [2] it was -21.2%; in test [3] it was 6.1%; in test [4], -1.2%; in test [5], 30.7%; in test [6], -62.1%.

Take `CO/N=C1\CC(C)N2C(=O)C(C(C)C)NC(=O)C(NC(=O)c3c4nc5c(C(=O)NC6C(=O)NC(C(C)C)C(=O)N7C(C)CC(O)C7C(=O)N(C)CC(=O)N(C)C(C(C)C)C(=O)OC6C)ccc(C)c5oc-4c(C)c(=O)c3N)C(CO)OC(=O)C(C)N(C)C(=O)CN(C)C(=O)C12` (stereo not drawn): the growth inhibition was 23.1% in test [1]; -18.8% in test [2]; 9.35% in test [3]; 20% in test [4]; -3.9% in test [5]; 8.45% in test [6].

For the molecule `C[N+](C)(C)NP(=O)(N[N+](C)(C)C)Oc1ccccc1`, the growth inhibition was 28.4% in test [1]; 15.2% in test [2]; -10.7% in test [3]; 20.8% in test [4]; 1.05% in test [5]; 28.1% in test [6].

Take `c1cc2c(c(NC3=NCCO3)c1)CCCC2`: the growth inhibition is 3.4% and 5.65% in test [1]; 1.05% and -2.1% in test [2]; -2.5% and 6.05% in test [3]; -45.5% and 0.05% in test [4]; -5.35% and 39.4% in test [5]; -1.1% and -6.15% in test [6].

For `CCCCCC[C@@H](O)[C@@H]1C2=C(C[C@H]([C@H](O)[C@@H]3CC=CC(=O)O3)CC3=C(C(=O)OC3=O)[C@@H]1O)C(=O)OC2=O`, the growth inhibition in test [1] is 20.6%; in test [2], 2.75%; in test [3] it was 26.7%; in test [4] it was 9.5%; in test [5], 16.7%; in test [6], 19.6%.

With `Cc1cccc(C)c1[S][Pb][S]c1c(C)cccc1C`, the growth inhibition in test [1] was -0.6%; in test [2], -3.75%; in test [3], -7.9%; in test [4], -0.75%; in test [5] it was -2.05%; in test [6] it was -17.4%.

In the case of `CC12CC(=O)C3C(CCC4CC=CCC43C)C1CCC2=O` (stereo not drawn), the growth inhibition was 22.1% in test [1]; -12.5% in test [2]; 28.1% in test [3]; 5.8% in test [4]; 10% in test [5]; 24.5% in test [6].

Turning to `C=CCc1c[nH]c(=S)[nH]c1=O.[Hg]`, the growth inhibition is 99.1% (active) in test [1]; 98.8% (active) in test [2]; 98.8% (active) in test [3]; 98.8% (active) in test [4]; 99% (active) in test [5]; 98.8% (active) in test [6].

`ClC(OC(Cl)C(Cl)(Cl)Cl)C(Cl)(Cl)Cl` (stereo not drawn): the growth inhibition is 52% in test [1]; 6.1% in test [2]; 30.9% in test [3]; 20.9% in test [4]; 46.5% in test [5]; 26.2% in test [6].

For `CCN(CC)P1(=O)OP(=O)(N(CC)CC)OP(=O)(N(CC)CC)O1` (stereo not drawn), the growth inhibition in test [1] was -0.5%; in test [2], 7%; in test [3], 11.8%; in test [4] it was 14.3%; in test [5] it was -9.7%; in test [6] it was -11.6%.

Take `CCCCC1(C(C)C)C(=O)NC(=O)N(C)C1=O` (stereo not drawn): the growth inhibition in test [1] was -5.55%; in test [2] it was 8.9%; in test [3] it was 5.15%; in test [4], -12.7%; in test [5], 5.75%; in test [6], 5.3%.

As to `Nc1ncnc(N)n1`, the growth inhibition in test [1] was -7.3%; in test [2] it was -17.1%; in test [3], 13.3%; in test [4] it was -28.8%; in test [5], -2.2%; in test [6], -9.65%.

Turning to `CC1(C)SC2C(NC(=O)COc3ccccc3)C(=O)N2C1C(=O)O` (stereo not drawn) (tested in a mixture with another compound), the growth inhibition in test [1] is -3.75%; in test [2], 8.1%; in test [3] it was 2.3%; in test [4], -24.4%; in test [5] it was -2.15%; in test [6], 10%.

As for `CCOP(O)(=S)OCC.[Yb]`, the growth inhibition in test [1] is 22.4%; in test [2], -2.45%; in test [3], -1.1%; in test [4], -22.7%; in test [5], -1.35%; in test [6] it was -7.4%.
